Screening results as filed in PubChem BioAssay.
PP5 inh – PP5 phosphatase inhibitors, primary screen, biochemical, fluorescence; inhibition, % at 6.7 µM; purified PP5c, OMFP substrate fluorescence; 320,000 tested, 0.18% active; Serine/threonine-protein phosphatase 5 (Homo sapiens), P53041; AID 1987, 2009;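 active = inhibition above the campaign's mean inhibition across all tested compounds plus 3 SD, cut at about 9.5% in these data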
PP1 inh – PP1-alpha phosphatase inhibitors, primary screen, counter-screen for PP5 inhibitor project, biochemical, fluorescence, OMFP substrate, single point | 320,000 tested, 0.9% active | purified PP1alpha | inhibition, % at 6.7 µM | Serine/threonine-protein phosphatase PP1-alpha catalytic subunit (Homo sapiens), P62136 | AID 2235, 2010;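 active = inhibition above the mean inhibition of all tested compounds plus 3 SD, computed separately for each screening campaign, cut at about 15% in these data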
Target sequence (P62136 whole entry, looked up): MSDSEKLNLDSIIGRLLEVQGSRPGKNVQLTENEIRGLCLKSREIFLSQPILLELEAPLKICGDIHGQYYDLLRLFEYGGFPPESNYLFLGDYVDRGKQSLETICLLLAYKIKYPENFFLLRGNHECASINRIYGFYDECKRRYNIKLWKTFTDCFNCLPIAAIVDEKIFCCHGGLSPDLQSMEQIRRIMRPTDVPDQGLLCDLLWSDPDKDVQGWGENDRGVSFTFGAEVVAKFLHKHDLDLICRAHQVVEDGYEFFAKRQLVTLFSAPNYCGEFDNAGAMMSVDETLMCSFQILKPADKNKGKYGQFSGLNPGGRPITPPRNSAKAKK
PREPL inh – PREPL enzyme inhibitors, primary screen, biochemical, fluorescence polarization; Prolyl endopeptidase-like (Homo sapiens), Q4J6C6; recombinant PREPL, fluorescence polarization activity-based probe; inhibition, % at 5.96 µM; 320,000 tested, 0.68% active; AID 2751, 2010; in the data active = inhibition above about 43%
Rpn11 block – Rpn11 (PSMD14) deubiquitinase inhibitors, primary screen, biochemical, fluorescence polarization, uHTS. 26S proteasome non-ATPase regulatory subunit 14 (Homo sapiens), O00487. human 26S proteasome, Ub4-pepOG fluorescence polarization; 20S core pre-blocked with epoxomicin. inhibition, % at 20 µM. 360,000 tested, 0.59% active. AID 588493, 2011;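 active = inhibition at 20 µM, scaled to each plate's controls, above about 33%, limit read from the data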
Target sequence (O00487 whole entry, looked up): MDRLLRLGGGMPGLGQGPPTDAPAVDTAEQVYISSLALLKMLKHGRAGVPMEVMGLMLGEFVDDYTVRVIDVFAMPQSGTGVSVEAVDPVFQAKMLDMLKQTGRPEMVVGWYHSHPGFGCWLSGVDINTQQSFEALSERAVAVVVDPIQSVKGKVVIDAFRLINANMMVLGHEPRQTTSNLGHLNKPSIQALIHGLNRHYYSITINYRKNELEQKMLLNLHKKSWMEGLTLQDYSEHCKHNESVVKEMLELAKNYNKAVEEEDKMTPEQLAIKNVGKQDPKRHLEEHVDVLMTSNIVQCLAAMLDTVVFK
NadD inh – inhibitors of S. aureus NadD, primary screen, biochemical, colorimetric, uHTS | Nicotinate-nucleotide adenylyltransferase NadD (Staphylococcus aureus N315) | purified NadD enzyme, colorimetric absorbance read-out | inhibition, % at 20 µM | 360,000 tested, 0.78% active | AID 602399, 2012; in the data active = inhibition above about 26%
NadD inh conf – inhibitors of S. aureus NadD, confirmation, biochemical, colorimetric, single concentration; 2,000 tested, 13% active; shares compounds with NadD inh; inhibition, % at 20 µM; purified S. aureus NadD, colorimetric enzyme assay; AID 624309, 2012; in the data active = inhibition mostly above about 42%, no sharp cut-off; inactive = mostly below about 42%
Numbers stand for hits; i = inactive; nt = no result shown. Compounds with a hit are over-represented: about 2.4% of the library has one in this group of screens.

SMILES	PP5 inh	PP1 inh	PREPL inh	Rpn11 block	NadD inh	NadD inh conf
O=C1C(=C(c2ccccc2)N2CCOCC2)Cc2ccccc21	nt	nt	nt	i	i	nt
Cc1ccc(-c2cc(C(=O)Nc3sc4c(c3C(=O)NCc3ccco3)CCC4)[nH]n2)c(O)c1	i	i	i	i	36	i
CCCn1c(CN2CCN(C(=O)OCC)CC2)nc2cc(NC(=O)CC)ccc21	i	i	i	i	i	nt
Cc1ccc(C)c(N(CC(=O)NC2CCCC2)C(=O)c2cc3cc4cccc(C)c4nc3s2)c1	i	i	i	i	32	i
Cc1cc(-c2csc(NC(=O)c3cc4ccccc4o3)n2)c(C)n1C	i	i	i	i	36	i
CN(C)CCCN(C(=O)c1ccc(S(=O)(=O)N2CCc3ccccc32)cc1)c1nc2ccc(Cl)cc2s1	i	i	i	i	52	i
CCOC(=O)c1c(-c2ccccc2Cl)csc1NC(=O)CSc1nc(C)cc(=O)[nH]1	i	i	i	i	28	55
CC1CC2C3CCC4=CC(=O)C=CC4(C)[C@@]3(Cl)C(O)CC2(C)C1(O)C(=O)CO (stereo partly drawn)	i	i	i	i	i	nt
Oc1ccc(C[C@@H](CN2CCCC2CN2C(=S)NC[C@@H]2Cc2ccccc2)N2C[C@H](Cc3ccccc3)N(CC3CCCCCC3)C2=S)cc1 (stereo partly drawn)	nt	nt	nt	nt	46	i
CCOc1ccc(S(=O)(=O)N(CC(=O)NCc2cccnc2)c2ccc(F)cc2)cc1	i	i	i	i	i	nt
O=C1Nc2ccccc2N=C(c2ccc3c(c2)OCO3)C1N(C(=O)c1ccc2ccccc2c1)C1CC1 (stereo not drawn)	nt	nt	nt	i	35	i
Cc1cccc(N2CCN(C(=O)c3ccc4c(c3)NC(=O)C(CSCc3cccc(F)c3)N4)CC2C)c1 (stereo not drawn)	i	i	i	nt	49	70
CCOC(=O)Cc1c(-c2cccc(Br)c2)nc2c3ccccc3ccn12	nt	nt	nt	nt	i	nt
CCOC(=O)c1ccc2c(c1)nc(SC(C)C(=O)NCC1CCCO1)n2CC (stereo not drawn)	i	i	i	i	i	nt
COc1ccc(NS(=O)(=O)c2ccc(NC(=S)NC(=O)/C=C/c3ccccc3)cc2)nn1	i	i	i	i	48	54
CCOc1ccc(CCN2C(=O)C(=O)N([C@@H](Cc3ccccc3)CN3CCC[C@H]3CN3C(=O)C(=O)NC[C@@H]3Cc3ccccc3)C[C@@H]2Cc2ccc(O)cc2)cc1	nt	nt	nt	nt	71	i
Cc1nc(SCC(=O)c2cc3ccccc3oc2=O)c(C#N)c(-c2ccccc2)c1C(=O)Nc1ccccc1	i	i	i	i	28	i
CCOC(=O)c1c(C)[nH]c(C(=O)N(C)CC(=O)Nc2ccc(OCC)c(OCC)c2)c1C	nt	nt	nt	i	i	nt
Cc1cc(F)ccc1C(O)c1ncc(-c2cccc3ccccc23)[nH]1 (stereo not drawn)	nt	nt	nt	i	i	nt
C=CCc1cc(/C=C2/NC(=O)NC2=O)cc(OCC)c1O	i	i	i	i	i	nt
O=C1N/C(=N\N=C\c2ccc3ncccc3c2)SC1Cc1ccc(SC(F)F)cc1 (stereo not drawn)	i	i	i	i	33	i
Cc1ccccc1N(C(=O)Cc1ccsc1)C(C(=O)NC1CCCCC1)c1ccc(F)cc1 (stereo not drawn)	i	i	i	i	31	i
Cc1ccc2nc(Cl)c(CN(C(=O)c3cnccn3)C3CCCCC3)cc2c1	i	i	i	i	i	nt
COC(=O)c1sccc1NC(=O)c1ccc2c(c1)OCO2	i	i	i	i	i	nt
Cc1ccc2[nH]c(O)c(N=Nc3ccccc3[N+](=O)[O-])c2c1	nt	nt	nt	i	i	nt
SMILES	PP5 inh	PP1 inh	PREPL inh	Rpn11 block	NadD inh	NadD inh conf
Cc1cc(SCC(=O)c2cccc([N+](=O)[O-])c2)nc(=O)[nH]1	i	i	i	i	33	i
Nc1nonc1-n1nnc(C(=O)N/N=C/C=C/c2ccccc2)c1CSC1=NCCS1	i	i	i	i	32	i
COc1ccc(/C=N/N2C(=O)CSC2=S)cc1	i	i	i	i	i	nt
Cc1cnc(NC(=O)Nc2ccccc2)c(C)n1	i	i	i	i	i	nt
CCN(C[C@H]1N[C@@](Cc2ccccc2)(C(=O)OC)[C@H]2C(=O)N(C)C(=O)[C@@H]12)C(=O)COC	nt	nt	i	i	i	nt
Cc1[nH]c2ccc(C(=O)O)cc2c1C	i	i	i	i	i	nt
CN1CCN(c2ccccc2NC(=O)c2sc3ccccc3c2Cl)CC1	i	i	i	i	i	nt
N=c1c(S(=O)(=O)c2ccccc2)cc2c(=O)n3ccccc3nc2n1C1CCCCC1	nt	nt	nt	i	i	nt
Cc1cc(C(=O)O)ccc1-c1ccc(/C=C2\SC(=O)N(CC(=O)Nc3ccc4c(c3)OCO4)C2=O)o1	nt	nt	nt	i	48	i
Cc1ccc2cc3cc(C(=O)N(CC(=O)NC4CCCC4)c4cccc(C)c4C)sc3nc2c1	i	i	i	i	34	i
CCOC(=O)c1ccc(NC(=O)Nc2ccc3c(c2)OCCO3)cc1	i	i	i	i	i	nt
COc1ccc(Nc2nccc(-c3cccc(N)c3)n2)cc1	i	i	i	i	i	nt
Cc1ccc(OCC(=O)NNC(=S)NC(=O)C(C)(C)C)c(Br)c1	i	i	i	i	i	nt
CCCCN(C)c1c(C)nc2ccc(C(=O)Nc3ccc(OC)c(OC)c3)cn12	nt	nt	nt	i	i	nt
N=c1c(S(=O)(=O)c2ccc(Br)cc2)cc2c(=O)n3ccccc3nc2n1Cc1ccco1	i	i	i	i	49	i
O=C(NCc1ccc2c(c1)OCO2)c1nc(Cn2cc(Br)cn2)no1	i	i	i	i	i	nt
O=C(CSC1=N/C(=C/c2ccco2)C(=O)N1c1ccc(OC(F)F)cc1)NC1CCS(=O)(=O)C1 (stereo not drawn)	i	i	i	i	i	nt
O=C1[C@H]2[C@@H](c3ccc(Cl)cc3)N3C(=O)N(c4cccc(Br)c4)C(=O)[C@@]3(Cc3ccc(Cl)cc3)[C@H]2C(=O)N1C1CCCCC1	i	i	i	i	32	i
CN1CCc2c(sc(/N=C/c3c[nH]c4ccccc34)c2C#N)C1	i	i	i	nt	44	i
